{
  "source": "PubChem BioAssay (EPA / NIEHS)",
  "note": "Values joined by “and” are separate entries in the source; they are usually repeats but may differ in a detail not shown here. Equal entries are not always repeated. Active and inactive are the calls of the source. Rule for the calls: active = hit-call score of the fitted dose curve at least 0.9, where 1 is the maximum; inactive = score below 0.9.",
  "data": [
    {"assay": "IUF_NPC4_neurite_length_120hr: Leibniz Research Institute for Environmental Medicine (IUF) 120-hour Neuronal Morphology Assay for Neurite Length (NPC4) (AID 2284302)", "method": "IUF_NPC2-5 is a cell-based, multiplexed assay that uses hNPC, a human primary neural progenitor cells, with measurements taken at 72 or 120 hours after chemical dosing in a 96-well plate. Human neural progenitor cells (hNPC) are generated from human fetal brain cortex at gestational week (GW) 16-19. In the neural progenitor cell migration and differentiation assay (NPC2-5), hNPCs grown as spheres are plated on an extracellular matrix and migrate and differentiate out of the sphere core. The processes radial glia migration, neuronal and oligodendrocyte migration as well as neuronal differentiation, neuronal morphology and oligodendrocyte differentiation are studied using automated phase contrast imaging and automated fluorescence imaging in combination with high content image analysis. In parallel, the cell viability is assessed using an alamar blue viability assay and the cytotoxicity using a lactate dehydrogenase dependent membrane integrity assay.IUF_NPC4_neurite_length_120hr is one of 12 assay components measured from the IUF_NPC2-5 assay. The neurite length at 120 hr is the mean length in um of all neurons (see IUF_NPC3_neuronal_differentiation_120hr) that are identified by the skeletonization algorithm in Omnisphero.Data from the IUF_NPC4_neurite_length_120hr component was analyzed at the endpoint IUF_NPC4_neurite_length_120hr in the positive analysis fitting direction relative to DMSO as the negative control and baseline of activity. Using a type of differentiation reporter, gain or loss-of-signal activity can be used to understand developmental effects.\nCulture protocol: After the cell expansion period the cells are cultured for up to four weeks in which they are passaged every week as described in 3.6. Between one to three days after passaging spheres at a size of 0.3 mm are picked for the test method. For the assessment of neural progenitor cell migration and differentiation, the spheres are plated on poly-D-lysine/laminin coated 96-well flat bottom plates in differentiation medium (N2) to initiate migration and differentiation. Thereby one 0.3 mm big sphere is plated in the middle of a well. The differentiation medium consists of DMEM and Ham's F12 at a ratio of 3 to 1 supplemented with 1% N2 and 1% penicillin and streptomycin. Within 5 days NPCs radially migrate out of the sphere core and differentiate into radial glia cells (nestin positive), neurons (TUBB3 positive), oligodendrocytes (O4 positive) and astrocytes (GFAP positive). Cultivation during the test method is performed at 37C and 5% CO2 at a ph of 7.2-7.6.Exposure: 0.3 mm big hNPC are plated in the already prepared test conditions. Exposure starts at day 0 of differentiation and is continued over five days of differentiation until the experiment is terminated. Cells are fed with fresh medium at day 3 of differentiation. Therefore, half of the test condition solution (e.g. solvent control or compound dilution) is replaced by freshly prepared test condition solution.Test Method: Migration distance and cytotoxicity is determined after 72 hours based on brightfield images of each well. The assay is terminated by the assessment of cell viability and cytotoxicity as well as cell fixation after 120 h. Immunocytochemistry is performed for Hoechst positive nuclei, TUBB3 positive neurons and O4 positive oligodendrocytes. On the ICC images, migration after 120 hours, neuronal and oligodendrocyte number, neuronal morphology and neuron/oligodendrocyte specific migration is assessed. immunocytochemical staining (ICC) generates an image for each sphere. The plates are scanned using an automated high content imaging device and all nuclei and their positions are determined automatically based on their intensity and size. Images are imported to the Omnisphero software to run the image analysis that measures the following endpoints. The method is set up for 8 test conditions including 7 compound concentrations and one SC. […]", "values": [
      {"smiles": "CC1(C)C(C=C(Cl)Cl)[C@H]1C(=O)O[C@H](C#N)c1cccc(Oc2ccccc2)c1", "note": "(stereo partly specified)", "outcome": "inactive"},
      {"smiles": "CC1(C)[C@H](C=C(Cl)Cl)[C@H]1C(=O)OCc1c(F)c(F)cc(F)c1F", "outcome": "inactive"},
      {"smiles": "CC(=O)[O-].[Tl+]", "AC50": "34.6 µM (active)"},
      {"smiles": "Brc1ccc(Oc2cc(Br)c(Br)cc2Br)c(Br)c1", "outcome": "inactive"},
      {"smiles": "[CH3][Hg][Cl]", "AC50": "298 nM (active) and 69.7 nM (active)"},
      {"smiles": "CCOP(=O)(OCC)OC(Cl)C(Cl)(Cl)Cl", "note": "(stereo unspecified)", "outcome": "inactive"},
      {"smiles": "C[n+]1ccc(-c2cc[n+](C)cc2)cc1", "outcome": "inactive"},
      {"smiles": "O=C1N[C@@H]2C(=C[C@H](O)[C@@H](O)[C@H]2O)c2cc3c(c(O)c21)OCO3", "AC50": "0.0148 µM (active)"},
      {"smiles": "CNC(=N[N+](=O)[O-])NCC1CCOC1", "note": "(stereo unspecified)", "outcome": "inactive"},
      {"smiles": "Brc1ccc(Oc2ccc(Br)cc2Br)c(Br)c1", "outcome": "inactive"},
      {"smiles": "CNC1(c2ccccc2Cl)CCCCC1=O", "note": "(stereo unspecified)", "outcome": "inactive"},
      {"smiles": "[O-][Cl+3]([O-])([O-])O", "outcome": "inactive"},
      {"smiles": "CP(=O)(O)CCC(N)C(=O)O", "note": "(stereo unspecified)", "outcome": "inactive"},
      {"smiles": "CC1(C)C(C=C(Cl)Cl)C1C(=O)O[C@H](C#N)c1cccc(Oc2ccccc2)c1", "note": "(stereo partly specified)", "outcome": "inactive"},
      {"smiles": "Cc1ccc(OP(=O)(Oc2ccc(C)cc2)Oc2ccc(C)cc2)cc1", "note": "(tested in a mixture with another compound)", "outcome": "inactive"},
      {"smiles": "CCOP(=O)(Oc1cnc(C(C)(C)C)nc1)OC(C)C", "note": "(stereo unspecified)", "outcome": "inactive"},
      {"smiles": "CCOP(=O)(OCC)SCSCC", "outcome": "inactive"},
      {"smiles": "O=[As]O", "AC50": "0.752 µM (active)"},
      {"smiles": "CC1(C)C(C=C(Cl)c2ccc(Cl)cc2)C1C(=O)OC(C#N)c1ccc(F)c(Oc2ccccc2)c1", "note": "(stereo unspecified)", "outcome": "inactive"},
      {"smiles": "C/C(=C/C=C/[C@@H](C)C(=O)O)[C@H]1CN[C@H](C(=O)O)[C@H]1CC(=O)O", "AC50": "0.0406 µM (active)"},
      {"smiles": "CC1(C)[C@@H](C=C(Cl)Cl)[C@@H]1C(=O)O[C@@H](C#N)c1ccc(F)c(Oc2ccccc2)c1", "outcome": "inactive"},
      {"smiles": "CC(C)CCCCCCCOP(=O)(Oc1ccccc1)Oc1ccccc1", "outcome": "inactive"},
      {"smiles": "CCOP(=O)(OCC)SCSC(C)(C)C", "outcome": "inactive"},
      {"smiles": "CC(=O)[O-].CC(=O)[O-].O.O.O.[Pb+2]", "outcome": "inactive"},
      {"smiles": "COP(=O)(OC)SCN1C(=O)c2ccccc2C1=O", "outcome": "inactive"},
      {"smiles": "CC(C)CC(C)c1sccc1NC(=O)c1cn(C)nc1C(F)(F)F", "note": "(stereo unspecified)", "outcome": "inactive"},
      {"smiles": "[Cd+2].[Cl-].[Cl-]", "AC50": "7.58 µM (active)"},
      {"smiles": "C[n+]1ccc(-c2ccccc2)cc1", "outcome": "inactive"},
      {"smiles": "Cn1nc(C(F)(F)F)c(CS(=O)(=O)C2=NOC(C)(C)C2)c1OC(F)F", "AC50": "42.3 µM (active)"},
      {"smiles": "CC1(C)[C@H](C(=O)O[C@H](C#N)c2cccc(Oc3ccccc3)c2)[C@@H]1C=C(Br)Br", "outcome": "inactive"},
      {"smiles": "CCOP(=S)(OCC)SCS(=O)C(C)(C)C", "note": "(stereo unspecified)", "outcome": "inactive"}
    ]}
  ]
}
